# Experimental data taken from PMC11006913.
# Legend:
# Experiment in all cases: PBM; 200 nM protein, PBS
# Conditions in all cases: dsDNA, one strand shown
# [1] = biological target: MSX2 (Homo sapiens, UniProt P35548 130-214, R199I)
# [2] = biological target: MSX2 (Homo sapiens, UniProt P35548 130-214)
# [3] = biological target: MSX2 (Homo sapiens, UniProt P35548 130-214, F161Y)
# [4] = biological target: ALX3 (Homo sapiens, UniProt O95076 139-225, N203Q)
# [5] = biological target: ALX3 (Homo sapiens, UniProt O95076 139-225)
# ALX3 (Homo sapiens, UniProt O95076 139-225), sequence (O95076 139-225): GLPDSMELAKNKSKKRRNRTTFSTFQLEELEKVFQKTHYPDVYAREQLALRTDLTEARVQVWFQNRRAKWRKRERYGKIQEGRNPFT
# [6] = biological target: ALX3 (Homo sapiens, UniProt O95076 139-225, L168Q)
# ALX3 (Homo sapiens, UniProt O95076 139-225, L168Q), sequence (O95076 139-225 L168Q): as the sequence (O95076 139-225) above, with L30Q counted along it
# [7] = biological target: ALX3 (Homo sapiens, UniProt O95076 139-225, L168V)
# ALX3 (Homo sapiens, UniProt O95076 139-225, L168V), sequence (O95076 139-225 L168V): as the sequence (O95076 139-225) above, with L30V counted along it
# [8] = biological target: ALX3 (Homo sapiens, UniProt O95076 139-225, N203S)
# ALX3 (Homo sapiens, UniProt O95076 139-225, N203S), sequence (O95076 139-225 N203S): as the sequence (O95076 139-225) above, with N65S counted along it
# [9] = biological target: PITX2 (Homo sapiens, UniProt Q99697 72-157)
# [10] = biological target: PROP1 (Homo sapiens, UniProt O75360 56-141)
# PROP1 (Homo sapiens, UniProt O75360 56-141), sequence (O75360 56-141): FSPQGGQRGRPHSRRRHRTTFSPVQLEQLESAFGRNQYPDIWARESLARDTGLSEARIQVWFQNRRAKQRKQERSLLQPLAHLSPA
# [11] = biological target: PROP1 (Homo sapiens, UniProt O75360 56-141, R99H)
# PROP1 (Homo sapiens, UniProt O75360 56-141, R99H), sequence (O75360 56-141 R99H): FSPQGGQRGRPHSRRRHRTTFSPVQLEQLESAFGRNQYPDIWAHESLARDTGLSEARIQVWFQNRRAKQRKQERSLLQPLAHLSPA
# [12] = biological target: VAX1 (Homo sapiens, UniProt Q5SQQ9 86-172)
# VAX1 (Homo sapiens, UniProt Q5SQQ9 86-172), sequence (Q5SQQ9 86-172): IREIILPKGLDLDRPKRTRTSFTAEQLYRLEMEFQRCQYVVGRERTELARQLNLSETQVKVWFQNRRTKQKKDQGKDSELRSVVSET
# [13] = biological target: PROP1 (Homo sapiens, UniProt O75360 56-141, F88S)
# PROP1 (Homo sapiens, UniProt O75360 56-141, F88S), sequence (O75360 56-141 F88S): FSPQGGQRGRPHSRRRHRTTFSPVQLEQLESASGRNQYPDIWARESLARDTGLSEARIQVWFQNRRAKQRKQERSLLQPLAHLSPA
# [14] = biological target: VAX1 (Homo sapiens, UniProt Q5SQQ9 86-172, T142I)
# VAX1 (Homo sapiens, UniProt Q5SQQ9 86-172, T142I), sequence (Q5SQQ9 86-172 T142I): as the sequence (Q5SQQ9 86-172) above, with T57I counted along it
# [15] = biological target: VAX1 (Homo sapiens, UniProt Q5SQQ9 86-172, K157R)
# VAX1 (Homo sapiens, UniProt Q5SQQ9 86-172, K157R), sequence (Q5SQQ9 86-172 K157R): as the sequence (Q5SQQ9 86-172) above, with K72R counted along it
# [16] = biological target: ALX1 (Homo sapiens, UniProt Q15699 118-204, L144V)
# ALX1 (Homo sapiens, UniProt Q15699 118-204, L144V), sequence (Q15699 118-204 L144V): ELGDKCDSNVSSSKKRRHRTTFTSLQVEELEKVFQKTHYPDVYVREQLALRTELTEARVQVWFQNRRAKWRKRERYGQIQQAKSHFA
# [17] = biological target: ALX1 (Homo sapiens, UniProt Q15699 118-204, L144R)
# ALX1 (Homo sapiens, UniProt Q15699 118-204, L144R), sequence (Q15699 118-204 L144R): as the sequence (Q15699 118-204 L144V) above, with V27R counted along it
# [18] = biological target: ALX1 (Homo sapiens, UniProt Q15699 118-204)
# ALX1 (Homo sapiens, UniProt Q15699 118-204), sequence (Q15699 118-204): as the sequence (Q15699 118-204 L144V) above, with V27L counted along it
# MSX2 (Homo sapiens, UniProt P35548 130-214), sequence (P35548 130-214): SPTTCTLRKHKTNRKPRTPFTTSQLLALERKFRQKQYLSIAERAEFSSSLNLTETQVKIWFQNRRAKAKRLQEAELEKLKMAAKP
# MSX2 (Homo sapiens, UniProt P35548 130-214, F161Y), sequence (P35548 130-214 F161Y): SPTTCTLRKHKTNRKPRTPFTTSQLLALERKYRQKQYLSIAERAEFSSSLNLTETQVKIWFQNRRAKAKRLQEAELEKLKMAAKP
# MSX2 (Homo sapiens, UniProt P35548 130-214, R199I), sequence (P35548 130-214 R199I): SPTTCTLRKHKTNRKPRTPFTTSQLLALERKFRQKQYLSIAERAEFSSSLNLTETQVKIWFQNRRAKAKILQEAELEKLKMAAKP
# ALX3 (Homo sapiens, UniProt O95076 139-225, N203Q), sequence (O95076 139-225 N203Q): as the sequence (O95076 139-225) above, with N65Q counted along it
sequence,measurement,setting,value
CGCTCAGC,binding signal,[1],"9.48 upbm affinity estimate (log intensity, higher = more binding, comparable within an allelic series)"
same,binding signal,[2],"9.57 upbm affinity estimate (log intensity, higher = more binding, comparable within an allelic series)"
same,binding signal,[3],"9.59 upbm affinity estimate (log intensity, higher = more binding, comparable within an allelic series)"
CAATCAAA,binding signal,[1],"10.9 upbm affinity estimate (log intensity, higher = more binding, comparable within an allelic series)"
GCTCCAGC,binding signal,[1],"9.46 upbm affinity estimate (log intensity, higher = more binding, comparable within an allelic series)"
same,binding signal,[4],"7.72 upbm affinity estimate (log intensity, higher = more binding, comparable within an allelic series)"
same,binding signal,[2],"9.45 upbm affinity estimate (log intensity, higher = more binding, comparable within an allelic series)"
same,binding signal,[5],"7.57 upbm affinity estimate (log intensity, higher = more binding, comparable within an allelic series)"
same,binding signal,[6],"7.7 upbm affinity estimate (log intensity, higher = more binding, comparable within an allelic series)"
same,binding signal,[7],"7.6 upbm affinity estimate (log intensity, higher = more binding, comparable within an allelic series)"
same,binding signal,[3],"9.5 upbm affinity estimate (log intensity, higher = more binding, comparable within an allelic series)"
same,binding signal,[8],"7.72 upbm affinity estimate (log intensity, higher = more binding, comparable within an allelic series)"
ATTAACAC,binding signal,[1],"11.3 upbm affinity estimate (log intensity, higher = more binding, comparable within an allelic series)"
same,binding signal,[2],"12.1 upbm affinity estimate (log intensity, higher = more binding, comparable within an allelic series)"
same,binding signal,[3],"11.8 upbm affinity estimate (log intensity, higher = more binding, comparable within an allelic series)"
CACCAGCC,binding signal,[1],"9.46 upbm affinity estimate (log intensity, higher = more binding, comparable within an allelic series)"
same,binding signal,[2],"9.42 upbm affinity estimate (log intensity, higher = more binding, comparable within an allelic series)"
same,binding signal,[3],"9.47 upbm affinity estimate (log intensity, higher = more binding, comparable within an allelic series)"
AGGGGCCG,binding signal,[1],"9.46 upbm affinity estimate (log intensity, higher = more binding, comparable within an allelic series)"
same,binding signal,[2],"9.56 upbm affinity estimate (log intensity, higher = more binding, comparable within an allelic series)"
same,binding signal,[3],"9.42 upbm affinity estimate (log intensity, higher = more binding, comparable within an allelic series)"
GACCTCCC,binding signal,[1],"9.42 upbm affinity estimate (log intensity, higher = more binding, comparable within an allelic series)"
same,binding signal,[9],"8.09 upbm affinity estimate (log intensity, higher = more binding, comparable within an allelic series)"
same,binding signal,[2],"9.46 upbm affinity estimate (log intensity, higher = more binding, comparable within an allelic series)"
same,binding signal,[3],"9.44 upbm affinity estimate (log intensity, higher = more binding, comparable within an allelic series)"
AGGCGTGA,binding signal,[1],"9.57 upbm affinity estimate (log intensity, higher = more binding, comparable within an allelic series)"
same,binding signal,[2],"9.37 upbm affinity estimate (log intensity, higher = more binding, comparable within an allelic series)"
same,binding signal,[3],"9.36 upbm affinity estimate (log intensity, higher = more binding, comparable within an allelic series)"
CCCTAGCG,binding signal,[1],"9.48 upbm affinity estimate (log intensity, higher = more binding, comparable within an allelic series)"
same,binding signal,[2],"9.29 upbm affinity estimate (log intensity, higher = more binding, comparable within an allelic series)"
same,binding signal,[10],"6.52 upbm affinity estimate (log intensity, higher = more binding, comparable within an allelic series)"
same,binding signal,[11],"6.7 upbm affinity estimate (log intensity, higher = more binding, comparable within an allelic series)"
same,binding signal,[12],"6.79 upbm affinity estimate (log intensity, higher = more binding, comparable within an allelic series)"
same,binding signal,[13],"6.73 upbm affinity estimate (log intensity, higher = more binding, comparable within an allelic series)"
same,binding signal,[3],"9.37 upbm affinity estimate (log intensity, higher = more binding, comparable within an allelic series)"
same,binding signal,[14],"7.2 upbm affinity estimate (log intensity, higher = more binding, comparable within an allelic series)"
same,binding signal,[15],"6.92 upbm affinity estimate (log intensity, higher = more binding, comparable within an allelic series)"
GAAGCAGC,binding signal,[1],"9.64 upbm affinity estimate (log intensity, higher = more binding, comparable within an allelic series)"
same,binding signal,[2],"9.57 upbm affinity estimate (log intensity, higher = more binding, comparable within an allelic series)"
same,binding signal,[12],"7.06 upbm affinity estimate (log intensity, higher = more binding, comparable within an allelic series)"
same,binding signal,[3],"9.57 upbm affinity estimate (log intensity, higher = more binding, comparable within an allelic series)"
same,binding signal,[14],"7.19 upbm affinity estimate (log intensity, higher = more binding, comparable within an allelic series)"
same,binding signal,[15],"6.96 upbm affinity estimate (log intensity, higher = more binding, comparable within an allelic series)"
CCTACGGC,binding signal,[1],"9.61 upbm affinity estimate (log intensity, higher = more binding, comparable within an allelic series)"
same,binding signal,[16],"6.56 upbm affinity estimate (log intensity, higher = more binding, comparable within an allelic series)"
same,binding signal,[17],"6.66 upbm affinity estimate (log intensity, higher = more binding, comparable within an allelic series)"
same,binding signal,[2],"9.61 upbm affinity estimate (log intensity, higher = more binding, comparable within an allelic series)"
same,binding signal,[3],"9.63 upbm affinity estimate (log intensity, higher = more binding, comparable within an allelic series)"
same,binding signal,[18],"6.68 upbm affinity estimate (log intensity, higher = more binding, comparable within an allelic series)"
CACGGTCG,binding signal,[1],"9.6 upbm affinity estimate (log intensity, higher = more binding, comparable within an allelic series)"
same,binding signal,[2],"9.56 upbm affinity estimate (log intensity, higher = more binding, comparable within an allelic series)"
same,binding signal,[3],"9.58 upbm affinity estimate (log intensity, higher = more binding, comparable within an allelic series)"
